Laboratory results as given in article PMC11062922 (Nature Chemical Biology, 2023).
Where two headings read alike, the source gives them in different places.

How the values were obtained:
[1] = system: MARK3; conditions: read-out: apparent Kd, n = 1
[2] = system: MARK4; conditions: read-out: apparent Kd, n = 1
[3] = compound concentrations:100 nM and 1000 nM (sheet 'Lestaurtinib' of Supplementary Table 1),run:Lestaurtinib_02473_R3,Plate:MR010
[4] = compound concentrations:100 nM and 1000 nM (sheet 'Lestaurtinib' of Supplementary Table 1),run:Lestaurtinib_02482_R2,Plate:MR011
[5] = compound concentrations:100 nM and 1000 nM (sheet 'Lestaurtinib' of Supplementary Table 1),run:Lestaurtinib_02482_R3,Plate:MR011
[6] = compound concentrations:100 nM and 1000 nM (sheet 'Lestaurtinib' of Supplementary Table 1),run:Lestaurtinib_02487_R1,Plate:MR012
[7] = compound concentrations:100 nM and 1000 nM (sheet 'Lestaurtinib' of Supplementary Table 1),run:Lestaurtinib_02487_R2,Plate:MR012
[8] = compound concentrations:100 nM and 1000 nM (sheet 'Lestaurtinib' of Supplementary Table 1),run:Lestaurtinib_02496_R2,Plate:MR013
[9] = compound concentrations:100 nM and 1000 nM (sheet 'Lestaurtinib' of Supplementary Table 1),run:Lestaurtinib_02496_R3,Plate:MR013
[10] = compound concentrations:100 nM and 1000 nM (sheet 'Lestaurtinib' of Supplementary Table 1),run:Lestaurtinib_02566_R1,Plate:MR014
[11] = compound concentrations:100 nM and 1000 nM (sheet 'Lestaurtinib' of Supplementary Table 1),run:Lestaurtinib_02572_R1,Plate:MR015
[12] = compound concentrations:100 nM and 1000 nM (sheet 'Lestaurtinib' of Supplementary Table 1),run:Lestaurtinib_02577_R1,Plate:MR016
[13] = compound concentrations:100 nM and 1000 nM (sheet 'Lestaurtinib' of Supplementary Table 1),run:Lestaurtinib_02577_R3,Plate:MR016
[14] = compound concentrations:100 nM and 1000 nM (sheet 'Lestaurtinib' of Supplementary Table 1),run:Lestaurtinib_02584_R3,Plate:MR017
[15] = compound concentrations:100 nM and 1000 nM (sheet 'Lestaurtinib' of Supplementary Table 1),run:Lestaurtinib_02606_R3,Plate:MR019
[16] = compound concentrations:100 nM and 1000 nM (sheet 'Lestaurtinib' of Supplementary Table 1),run:Lestaurtinib_02624_R2,Plate:MR020

Substance: Lestaurtinib
- potency estimated from few doses ([1]; compound concentrations:100 nM and 1000 nM (sheet 'Lestaurtinib' of Supplementary Table 1),run:Lestaurtinib_02443_R3,Plate:MR009): 217 nM
- potency estimated from few doses [1, 3]: 98.5 nM
- potency estimated from few doses [1, 4]: 158 nM
- potency estimated from few doses [1, 5]: 140 nM
- potency estimated from few doses [1, 6]: 153 nM
- potency estimated from few doses [1, 7]: 200 nM
- potency estimated from few doses ([1]; compound concentrations:100 nM and 1000 nM (sheet 'Lestaurtinib' of Supplementary Table 1),run:Lestaurtinib_02487_R3,Plate:MR012): 172 nM
- potency estimated from few doses [1, 8]: 153 nM
- potency estimated from few doses [1, 9]: 146 nM
- potency estimated from few doses [1, 10]: 140 nM
- potency estimated from few doses [1, 11]: 140 nM
- potency estimated from few doses ([1]; compound concentrations:100 nM and 1000 nM (sheet 'Lestaurtinib' of Supplementary Table 1),run:Lestaurtinib_02572_R2,Plate:MR015): 162 nM
- potency estimated from few doses [1, 12]: 158 nM
- potency estimated from few doses ([1]; compound concentrations:100 nM and 1000 nM (sheet 'Lestaurtinib' of Supplementary Table 1),run:Lestaurtinib_02577_R2,Plate:MR016): 224 nM
- potency estimated from few doses [1, 13]: 259 nM
- potency estimated from few doses [1, 14]: 211 nM
- potency estimated from few doses ([1]; compound concentrations:100 nM and 1000 nM (sheet 'Lestaurtinib' of Supplementary Table 1),run:Lestaurtinib_02601_R2,Plate:MR018): 184 nM
- potency estimated from few doses ([1]; compound concentrations:100 nM and 1000 nM (sheet 'Lestaurtinib' of Supplementary Table 1),run:Lestaurtinib_02606_R2,Plate:MR019): 131 nM
- potency estimated from few doses [1, 15]: 162 nM
- potency estimated from few doses ([1]; compound concentrations:100 nM and 1000 nM (sheet 'Lestaurtinib' of Supplementary Table 1),run:Lestaurtinib_02624_R1,Plate:MR020): 146 nM
- potency estimated from few doses [1, 16]: 143 nM
- potency estimated from few doses ([1]; compound concentrations:100 nM and 1000 nM (sheet 'Lestaurtinib' of Supplementary Table 1),run:Lestaurtinib_02724_R1,Plate:MR021): 157 nM
- potency estimated from few doses ([1]; compound concentrations:100 nM and 1000 nM (sheet 'Lestaurtinib' of Supplementary Table 1),run:Lestaurtinib_02724_R2,Plate:MR021): 180 nM
- potency estimated from few doses ([1]; compound concentrations:100 nM and 1000 nM (sheet 'Lestaurtinib' of Supplementary Table 1),run:Lestaurtinib_02724_R3,Plate:MR021): 163 nM
- potency estimated from few doses ([1]; compound concentrations:100 nM and 1000 nM (sheet 'Lestaurtinib' of Supplementary Table 1),run:Lestaurtinib_02752_R3,Plate:MR025): 189 nM
- potency estimated from few doses ([1]; compound concentrations:100 nM and 1000 nM (sheet 'Lestaurtinib' of Supplementary Table 1),run:Lestaurtinib_02765_R3,Plate:MR026): 143 nM
- potency estimated from few doses ([1]; compound concentrations:100 nM and 1000 nM (sheet 'Lestaurtinib' of Supplementary Table 1),run:Lestaurtinib_02766_R3,Plate:MR027): 137 nM
- potency estimated from few doses ([1]; compound concentrations:100 nM and 1000 nM (sheet 'Lestaurtinib' of Supplementary Table 1),run:Lestaurtinib_02768_R3,Plate:MR028): 136 nM
- potency estimated from few doses ([1]; compound concentrations:100 nM and 1000 nM (sheet 'Lestaurtinib' of Supplementary Table 1),run:Lestaurtinib_02795_R1,Plate:MR022): 154 nM
- potency estimated from few doses ([1]; compound concentrations:100 nM and 1000 nM (sheet 'Lestaurtinib' of Supplementary Table 1),run:Lestaurtinib_02795_R2,Plate:MR022): 141 nM
- potency estimated from few doses ([1]; compound concentrations:100 nM and 1000 nM (sheet 'Lestaurtinib' of Supplementary Table 1),run:Lestaurtinib_02795_R3,Plate:MR022): 268 nM
- potency estimated from few doses ([1]; compound concentrations:100 nM and 1000 nM (sheet 'Lestaurtinib' of Supplementary Table 1),run:Lestaurtinib_02896_R1,Plate:MR030): 142 nM
- potency estimated from few doses ([1]; compound concentrations:100 nM and 1000 nM (sheet 'Lestaurtinib' of Supplementary Table 1),run:Lestaurtinib_02896_R3,Plate:MR030): 159 nM
- potency estimated from few doses ([1]; compound concentrations:100 nM and 1000 nM (sheet 'Lestaurtinib' of Supplementary Table 1),run:Lestaurtinib_03172_R1,Plate:MR031): 161 nM
- potency estimated from few doses ([1]; compound concentrations:100 nM and 1000 nM (sheet 'Lestaurtinib' of Supplementary Table 1),run:Lestaurtinib_03172_R2,Plate:MR031): 207 nM
- potency estimated from few doses ([1]; compound concentrations:100 nM and 1000 nM (sheet 'Lestaurtinib' of Supplementary Table 1),run:Lestaurtinib_03172_R3,Plate:MR031): 146 nM
- potency estimated from few doses ([1]; compound concentrations:100 nM and 1000 nM (sheet 'Lestaurtinib' of Supplementary Table 1),run:Lestaurtinib_03260_R1,Plate:MR033): 381 nM
- potency estimated from few doses ([1]; compound concentrations:100 nM and 1000 nM (sheet 'Lestaurtinib' of Supplementary Table 1),run:Lestaurtinib_03260_R2,Plate:MR033): 379 nM
- potency estimated from few doses ([1]; compound concentrations:100 nM and 1000 nM (sheet 'Lestaurtinib' of Supplementary Table 1),run:Lestaurtinib_03260_R3,Plate:MR033): 184 nM
- potency estimated from few doses ([2]; compound concentrations:100 nM and 1000 nM (sheet 'Lestaurtinib' of Supplementary Table 1),run:Lestaurtinib_02339_R2,Plate:MR001): 165 nM
- potency estimated from few doses ([2]; compound concentrations:100 nM and 1000 nM (sheet 'Lestaurtinib' of Supplementary Table 1),run:Lestaurtinib_02339_R3,Plate:MR001): 385 nM
- potency estimated from few doses ([2]; compound concentrations:100 nM and 1000 nM (sheet 'Lestaurtinib' of Supplementary Table 1),run:Lestaurtinib_02364_R1,Plate:MR002): 73 nM
- potency estimated from few doses ([2]; compound concentrations:100 nM and 1000 nM (sheet 'Lestaurtinib' of Supplementary Table 1),run:Lestaurtinib_02367_R2,Plate:MR003): 79.7 nM
- potency estimated from few doses ([2]; compound concentrations:100 nM and 1000 nM (sheet 'Lestaurtinib' of Supplementary Table 1),run:Lestaurtinib_02367_R3,Plate:MR003): 85.1 nM
- potency estimated from few doses ([2]; compound concentrations:100 nM and 1000 nM (sheet 'Lestaurtinib' of Supplementary Table 1),run:Lestaurtinib_02381_R3,Plate:MR004): 209 nM
- potency estimated from few doses ([2]; compound concentrations:100 nM and 1000 nM (sheet 'Lestaurtinib' of Supplementary Table 1),run:Lestaurtinib_02422_R1,Plate:MR006): 74.8 nM
- potency estimated from few doses ([2]; compound concentrations:100 nM and 1000 nM (sheet 'Lestaurtinib' of Supplementary Table 1),run:Lestaurtinib_02422_R3,Plate:MR006): 86.4 nM
- potency estimated from few doses ([2]; compound concentrations:100 nM and 1000 nM (sheet 'Lestaurtinib' of Supplementary Table 1),run:Lestaurtinib_02437_R1,Plate:MR007): 974 nM
- potency estimated from few doses ([2]; compound concentrations:100 nM and 1000 nM (sheet 'Lestaurtinib' of Supplementary Table 1),run:Lestaurtinib_02438_R3,Plate:MR008): 83.1 nM
- potency estimated from few doses ([2]; compound concentrations:100 nM and 1000 nM (sheet 'Lestaurtinib' of Supplementary Table 1),run:Lestaurtinib_02443_R2,Plate:MR009): 93.4 nM
- potency estimated from few doses ([2]; compound concentrations:100 nM and 1000 nM (sheet 'Lestaurtinib' of Supplementary Table 1),run:Lestaurtinib_02473_R1,Plate:MR010): 84.5 nM
- potency estimated from few doses [2, 3]: 59.7 nM
- potency estimated from few doses [2, 4]: 86.4 nM
- potency estimated from few doses [2, 5]: 83.9 nM
- potency estimated from few doses [2, 6]: 703 nM
- potency estimated from few doses [2, 7]: 162 nM
- potency estimated from few doses [2, 8]: 83.9 nM
- potency estimated from few doses [2, 9]: 668 nM
- potency estimated from few doses [2, 10]: 708 nM
- potency estimated from few doses ([2]; compound concentrations:100 nM and 1000 nM (sheet 'Lestaurtinib' of Supplementary Table 1),run:Lestaurtinib_02566_R2,Plate:MR014): 36.8 nM
- potency estimated from few doses ([2]; compound concentrations:100 nM and 1000 nM (sheet 'Lestaurtinib' of Supplementary Table 1),run:Lestaurtinib_02566_R3,Plate:MR014): 497 nM
- potency estimated from few doses [2, 11]: 115 nM
- potency estimated from few doses [2, 12]: 141 nM
- potency estimated from few doses [2, 13]: 199 nM
- potency estimated from few doses ([2]; compound concentrations:100 nM and 1000 nM (sheet 'Lestaurtinib' of Supplementary Table 1),run:Lestaurtinib_02584_R1,Plate:MR017): 85.5 nM
- potency estimated from few doses ([2]; compound concentrations:100 nM and 1000 nM (sheet 'Lestaurtinib' of Supplementary Table 1),run:Lestaurtinib_02584_R2,Plate:MR017): 74.7 nM
- potency estimated from few doses [2, 14]: 80.1 nM
- potency estimated from few doses ([2]; compound concentrations:100 nM and 1000 nM (sheet 'Lestaurtinib' of Supplementary Table 1),run:Lestaurtinib_02601_R1,Plate:MR018): 90.9 nM
- potency estimated from few doses ([2]; compound concentrations:100 nM and 1000 nM (sheet 'Lestaurtinib' of Supplementary Table 1),run:Lestaurtinib_02601_R3,Plate:MR018): 93.4 nM
- potency estimated from few doses [2, 15]: 115 nM
- potency estimated from few doses [2, 16]: 84.3 nM
- potency estimated from few doses ([2]; compound concentrations:100 nM and 1000 nM (sheet 'Lestaurtinib' of Supplementary Table 1),run:Lestaurtinib_02624_R3,Plate:MR020): 78.4 nM
